Data on 22 molecules can be found in PubChem BioAssay AID1645838 (ICCB-Longwood Screening Facility, Harvard Medical School, 2021).

The nature of this test: modulators of mitochondrial supercomplex assembly, cell-based, luminescence, Hoechst nuclei count (AID 1645838).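 On all read-outs here: control cybrid cells.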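 On z-score: higher means more mitochondrial supercomplex formation.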 The note with it: Cells, luminescence/Hoechst cell count ratio, supercomplex reporter; for z-score: stronger effect = higher value; for cell count: measured here: cell number, Hoechst nuclei count; for outcome: library stock 10 mM.
The mark [1] stands for this setting: library stock concentration (final well concentration not given) 80 uM.
The mark [2] stands for this setting: library stock concentration (final well concentration not given) 400 uM.
Setting [3] is: library stock concentration (final well concentration not given) 2 mM.
The mark [4] stands for this setting: library stock concentration (final well concentration not given) 10 mM.
Where [5] appears, read: library stock concentration (final well concentration not given) 46 uM.
[6] abbreviates: library stock concentration (final well concentration not given) 278 uM.
Setting [7] is: library stock concentration (final well concentration not given) 1.67 mM.

The structures appear in SMILES notation. Out of some 2,000 compounds screened, about 100 (5%) were called active. No stated cut-off is given here; in the data, active means z-score above about 2; inactive means the rest. Only a selection was taken, and actives are over-represented in it overall.

Consider `COC(=O)CCCCCC[C@@H]1[C@@H](CCC(O)C#Cc2ccccc2F)[C@H](O)C[C@@H]1O` (some centres not stated), for which the z-score is -0.523 (inactive) and the cell count worked out at 5390.
As to `CCCCC[C@H](O)/C=C/[C@@H]1[C@H]2C[C@H](CCCCC(=O)O)O[C@H]2C[C@H]1O`, the z-score is 0.18 (inactive) and the cell count is 5310.
`COc1cc(N2CCC(C(N)=O)CC2)ccc1Nc1nc(N)c(Cl)c(Nc2ccccc2S(=O)(=O)C(C)C)n1`: the z-score by setting is: under setting [1], -0.397 (inactive); under setting [2], -0.357 (inactive); under setting [3], -0.497 (inactive); under setting [4], -0.438 (inactive). The cell count by setting is: under setting [1], 5060; under setting [2], 4660; under setting [3], 4640; under setting [4], 4760.
For `COc1cc2ncnc(Nc3cc(Br)c(O)c(Br)c3)c2cc1OC`, the z-score reads like this: under setting [1], -0.757 (inactive); under setting [2], -0.502 (inactive); under setting [3], -0.971 (inactive); under setting [4], -0.687 (inactive). The cell count by setting is: under setting [1], 4740; under setting [2], 4630; under setting [3], 5420; under setting [4], 5090.
As for `C#Cc1cccc(Nc2ncnc3cc(OCCOC)c(OCCOC)cc23)c1`, the z-score is 0.334 (inactive) under setting [1], 0.287 (inactive) under setting [2], -0.186 (inactive) under setting [3] and 2.02 (active) under setting [4]. Also, the cell count by setting is: under setting [1], 5220; under setting [2], 5400; under setting [3], 5470; under setting [4], 3820.
In the case of `C#Cc1cccc(Nc2ncnc3cc4c(cc23)OCCOCCOCCO4)c1`, the z-score reads like this: under setting [1], -0.401 (inactive); under setting [2], -0.555 (inactive); under setting [3], -0.372 (inactive); under setting [4], -0.218 (inactive). Moreover, the cell count under setting [1] was 5760, the cell count under setting [2] came to 5920, the cell count under setting [3] came to 5800 and the cell count under setting [4] came to 5980.
With `C[C@H](N)C(=O)CCCCCC(=O)O`, the z-score is -0.273 (inactive) and the cell count was 5410.
In the same order, the values of `NCCCNCCCCN(CCCN)[N+]([O-])=NO` are 1.09 (inactive) and 5110.
On the same counts, the results for `COc1ccc2cc(CC(=O)O)ccc2c1` are -0.782 (inactive) and 5780.
On the same counts, the results for `CCCCC[C@H](O)/C=C/[C@H]1CC[C@H](O)[C@@H]1CCCCCCC(=O)O` are -0.59 (inactive) and 5510.
`CN(C)C1CCN(C(=O)c2ccc(NC(=O)Nc3ccc(-c4nc(N5CCOCC5)nc(N5CCOCC5)n4)cc3)cc2)CC1`: the outcome is “inactive; censored for cell count”. Under setting [1], the z-score was -0.0957 (inactive) and the cell count was determined as 5680. For the same molecule, under setting [2], the z-score is 0.581 (inactive) and the cell count was determined as 4160. Besides, under setting [3], the z-score was 2.23 (active) and the cell count came to 1900.
Turning to `CNC(=O)Nc1ccc(-c2nc(N3CC4CCC(C3)O4)c3cnn(C4CCC5(CC4)OCCO5)c3n2)cc1`, the outcome is “inactive; censored for cell count”. Further, under setting [1], the z-score is 1.01 (inactive) and the cell count amounted to 2180. Further, under setting [2], the z-score is 1.56 (inactive) and the cell count turned out to be 1780. In addition, under setting [3], the z-score was 1.64 (inactive) and the cell count is 1600.
Turning to `O=C(Nc1ccccc1)Nc1ccc(-c2ccc(C(=O)C3CCCC3C(=O)O)cc2)cc1` (configuration not stated), the z-score runs as follows: under setting [1], -0.37 (inactive); under setting [2], -0.219 (inactive); under setting [3], -0.285 (inactive); under setting [4], -0.46 (inactive). Also, the cell count under setting [1] amounted to 5980, the cell count under setting [2] worked out at 5880, the cell count under setting [3] was found to be 6590 and the cell count under setting [4] was determined as 5760.
Take `CC(C)CCC[C@@H](C)[C@H]1CC[C@H]2[C@@H]3CC(=O)[C@@]4(O)C[C@@H](O)CC[C@]4(C)[C@H]3CC[C@]12C`: the z-score is 0.076 (inactive) and the cell count worked out at 4620.
`CN(CC=CC#CC(C)(C)C)Cc1cccc2ccccc12`: the z-score is -0.128 (inactive) under setting [5], -0.114 (inactive) under setting [6], -0.2 (inactive) under setting [7] and -0.286 (inactive) under setting [4]. Moreover, the cell count is, setting by setting: under setting [5], 4930; under setting [6], 4830; under setting [7], 5350; under setting [4], 5180.
Turning to `CCCCCCCCC#CCCCCCCCC(=O)c1nc2ncccc2o1`, the z-score is -0.992 (inactive) and the cell count worked out at 5900.
With `CCOC(=O)C(N)Cc1ccc(-c2cc(OC(c3ccc(Cl)cc3-n3ccc(C)n3)C(F)(F)F)nc(N)n2)cc1` (configuration not stated), the z-score was -0.503 (inactive) under setting [5], -0.649 (inactive) under setting [6], -0.638 (inactive) under setting [7] and 1.7 (inactive) under setting [4]. The cell count is, setting by setting: under setting [5], 6360; under setting [6], 6270; under setting [7], 6660; under setting [4], 2760.
`CCCCCCCCCCCCCCCCOC[C@H](COP(=O)([O-])OCC[N+](C)(C)C)OC(=O)NC`: the z-score was -1.68 (inactive) and the cell count came to 5690.
In the case of `O=C(c1cc(Cc2n[nH]c(=O)c3ccccc23)ccc1F)N1CCN(C(=O)C2CC2)CC1`, the z-score is, setting by setting: under setting [1], -0.363 (inactive); under setting [2], -0.127 (inactive); under setting [3], 0.0622 (inactive); under setting [4], 2.51 (active). The cell count by setting is: under setting [1], 6190; under setting [2], 5590; under setting [3], 5940; under setting [4], 3720.
As to `Nc1ccccc1NC(=O)c1ccc(CNC(=O)OCc2cccnc2)cc1`, the z-score was 5.22 (active) and the cell count amounted to 4300. Besides, under setting [5], the z-score is -0.106 (inactive) and the cell count was found to be 4680. For the same molecule, under setting [6], the z-score is -0.0587 (inactive) and the cell count turned out to be 4820. Also, under setting [7], the z-score is 4.46 (active) and the cell count is 3240. Also, under setting [4], the z-score was 13.5 (active) and the cell count amounted to 1730.
For the molecule `CC(C)(C)c1ccc(S(=O)(=O)NCc2ccc(C(=O)Nc3cccnc3)cc2)cc1`, the z-score by setting is: under setting [1], -0.216 (inactive); under setting [2], 0.0762 (inactive); under setting [3], 0.362 (inactive); under setting [4], 0.0219 (inactive). In addition, the cell count is 6170 under setting [1], 5130 under setting [2], 2500 under setting [3] and 1690 under setting [4].
Consider `O=C(NCc1cccnc1)c1ccc(CNS(=O)(=O)c2ccc(F)cc2)cc1`, for which the z-score by setting is: under setting [1], -0.0415 (inactive); under setting [2], -0.565 (inactive); under setting [3], -0.611 (inactive); under setting [4], -0.531 (inactive). In addition, the cell count is, setting by setting: under setting [1], 5120; under setting [2], 5290; under setting [3], 5220; under setting [4], 4960.
